Assay results from PubChem BioAssay AID1159580 (chemical genetic matrix, 2015).
Values joined by “and” are separate entries in the source; they are usually repeats but may differ in a detail not shown here. Equal values may be shown once. The whole screen tested about 5,500 compounds, of which about 2,000 (36%) were called active. Another 18% or so got no clear call; they are omitted. Rule as the data show it: active = normalized growth mostly below about 0.91 (no sharp cut-off); inconclusive = no clear call, values can overlap the other calls; inactive = mostly above about 0.92. Some of the results follow.

Test: chemical genetic growth profiling, strain panel (AID 1159580);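 also: tested at 20 µM; growth read once vehicle control cultures reached saturation at 30 °C; 1 = growth at the plate median or of vehicle wells; lower values mean less growth of the strain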
Conditions: S. cerevisiae deletion strains, growth OD

Measured: normalized growth

CN(C)CC[C@H](c1ccc(Cl)cc1)c1ccccn1
inactive: locus YAL013W, strain DEP1, stronger effect = lower value 0.997 | locus YAL021C, strain ccr4, stronger effect = lower value 0.99 | locus YAL026C, strain drs2, stronger effect = lower value 1.01 | locus YAL030W, strain snc1, stronger effect = lower value 1 | locus YBL061C, strain skt5, stronger effect = lower value 1.01 | locus YBR009C, strain hhf1, stronger effect = lower value 1.01 | locus YBR021W, strain FUR4, stronger effect = lower value 0.995 | locus YBR023C, strain chs3, stronger effect = lower value 0.996 | locus YBR171W, strain sec66, stronger effect = lower value 0.998 | locus YBR229C, strain ROT2, stronger effect = lower value 1 | locus YBR231C, strain swc5, stronger effect = lower value 0.989 | locus YBR279W, strain paf1, stronger effect = lower value 1.01 | locus YCL011C, strain gbp2, stronger effect = lower value 0.993 | locus YCL016C, strain dcc1, stronger effect = lower value 1.02 | locus YCL029C, strain bik1, stronger effect = lower value 1 | locus YCL061C, strain MRC1, stronger effect = lower value 1 | locus YCL069W, strain vba3, stronger effect = lower value 1 | locus YCR088W, strain abp1, stronger effect = lower value 0.989 | locus YDL005C, strain med2, stronger effect = lower value 0.992 | locus YDL035C, strain GPR1, stronger effect = lower value 1.02 | locus YDL040C, strain nat1, stronger effect = lower value 1.01 | locus YDL074C, strain BRE1, stronger effect = lower value 1.01 | locus YDL101C, strain DUN1, stronger effect = lower value 0.998 | locus YDL134C, strain PPH21, stronger effect = lower value 0.996 | locus YDL185W, strain tfp1, stronger effect = lower value 0.985 | locus YDL192W, strain arf1, stronger effect = lower value 1 | locus YDR001C, strain nth1, stronger effect = lower value 0.999 | locus YDR069C, strain doa4, stronger effect = lower value 1.01 | locus YDR101C, strain arx1, stronger effect = lower value 0.998 | locus YDR137W, strain rgp1, stronger effect = lower value 1.03 | locus YDR150W, strain NUM1, stronger effect = lower value 1.01 | locus YDR159W, strain sac3, stronger effect = lower value 1 | locus YDR162C, strain NBP2, stronger effect = lower value 1.01 | locus YDR195W, strain ref2 1.01 | locus YDR297W, strain sur2, stronger effect = lower value 1.01 | locus YDR318W, strain mcm21, stronger effect = lower value 0.985 | locus YDR334W, strain swr1, stronger effect = lower value 1 | locus YDR335W, strain msn5, stronger effect = lower value 1 | locus YDR388W, stronger effect = lower value 0.991 | locus YDR392W, strain spt3, stronger effect = lower value 1.01 | locus YDR502C, strain sam2, stronger effect = lower value 1.01 | locus YEL003W, strain gim4, stronger effect = lower value 1.01 | locus YEL037C, strain rad23, stronger effect = lower value 0.992 | locus YEL061C, strain CIN8 (second series), stronger effect = lower value 1 | locus YEL061C, strain CIN8, stronger effect = lower value 1 | locus YER015W, strain faa2, stronger effect = lower value 1.01 | locus YER016W, strain bim1, stronger effect = lower value 0.99 | locus YER110C, stronger effect = lower value 0.98 | locus YER111C, strain swi4, stronger effect = lower value 0.994 | locus YER155C, strain BEM2 (second series), stronger effect = lower value 1.01 | locus YER155C, strain BEM2, stronger effect = lower value 1 | locus YER167W, strain BCK2, stronger effect = lower value 1.01 | locus YFR010W, strain ubp6, stronger effect = lower value 0.991 | locus YGL078C, strain dbp3, stronger effect = lower value 1 | locus YGL086W, strain mad1, stronger effect = lower value 1.01 | locus YGL167C, strain pmr1, stronger effect = lower value 0.985 | locus YGL173C, strain kem1, stronger effect = lower value 0.998 | locus YGL227W, strain vid30, stronger effect = lower value 1.01 | locus YGL240W, strain doc1, stronger effect = lower value 1.01 | locus YGL248W, strain PDE1, stronger effect = lower value 0.997 | locus YGL253W, strain hxk2, stronger effect = lower value 1.01 | locus YGR078C, strain PAC10, stronger effect = lower value 1.01 | locus YGR135W, strain pre9, stronger effect = lower value 1 | locus YGR229C, strain SMI1, stronger effect = lower value 1.01 | locus YGR252W, strain gcn5, stronger effect = lower value 0.959 | locus YHR013C, strain ard1, stronger effect = lower value 1.01 | locus YHR027C, strain rpn1, stronger effect = lower value 0.998 | locus YHR030C, strain SLT2, stronger effect = lower value 1 and 0.993 | locus YHR079C, strain IRE1 (second series), stronger effect = lower value 0.993 | locus YHR079C, strain IRE1, stronger effect = lower value 1 | locus YHR094C, strain hxt1, stronger effect = lower value 0.99 | locus YHR129C, strain ARP1, stronger effect = lower value 0.999 | locus YHR142W, strain chs7, stronger effect = lower value 1.02 | locus YHR200W, strain rpn10, stronger effect = lower value 0.992 | locus YIL066C, strain RNR3, stronger effect = lower value 1.01 | locus YIL073C, strain SPO22, stronger effect = lower value 0.992 | locus YIL125W, strain kgd1, stronger effect = lower value 0.999 | locus YIR030C, strain dcg1, stronger effect = lower value 0.991 | locus YJL092W, strain hpr5, stronger effect = lower value 1.01 | locus YJL095W, strain BCK1 (second series), stronger effect = lower value 0.997 | locus YJL095W, strain BCK1, stronger effect = lower value 1 | locus YJL115W, strain asf1, stronger effect = lower value 1.01 | locus YJL129C, strain trk1, stronger effect = lower value 1.01 | locus YJL134W, strain LCB3, stronger effect = lower value 1.01 | locus YJL154C, strain vps35, stronger effect = lower value 1.01 | locus YJL164C, strain tpk1, stronger effect = lower value 0.992 | locus YJL166W, strain qcr8, stronger effect = lower value 0.985 | locus YJL168C, strain set2, stronger effect = lower value 0.993 | locus YJL187C, strain SWE1 (second series), stronger effect = lower value 1.01 | locus YJL187C, strain SWE1, stronger effect = lower value 1.01 | locus YJR043C, strain POL32, stronger effect = lower value 0.984 | locus YJR066W, strain TOR1, stronger effect = lower value 0.993
